High-throughput results as filed in PubChem.
Hits are enriched below; roughly 2.6% of the tested compounds scored in any of these assays.
ABHD5 PLIN5 PPI – ABHD5-PLIN5 protein interaction inhibition | 0.78% of 360,000 active | Q00G26+Q8WTS1 | inhibition, % at 4 µM | Split G. princeps luciferase complementation, luminescence, 4 h;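 active = inhibition above the mean inhibition across every tested compound plus 3 SD, cut at about 22% in these data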;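 also: 0% = DMSO only wells and the 100% control is not disclosed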
M18AAP inhibitor – blocks P. falciparum M18 aspartyl aminopeptidase; recombinant PfM18AAP, H-Glu-NHMec fluorogenic cleavage; inhibition, % at 7.35 µM; 1.2% of 290,000 active; AID 1822;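 active = inhibition above the campaign mean inhibition over all tested compounds plus 3 SD, cut at about 28% in these data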;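 also: 0% = plate median of test compound wells and 100% = 2 mM ZnCl2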
Platelet DG rel – platelet dense granule release activity | human platelet-rich plasma, SFLLRN dense granule ATP release, luminescence | inhibition, %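 (compounds screened at 7.5 µM in platelet-rich plasma)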 | 0.22% of 300,000 active | AID 1663;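 active = mean replicate score, as percent of positive control, at or above 50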
Exocytosis inh – lytic granule exocytosis inhibition. TALL-104 LAMP-1 surface exposure, flow cytometry; cells stimulated with thapsigargin and PMA. inhibition, % at 10 µM. 0.66% of 360,000 active. AID 651702;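 active = inhibition above about 55%, limit read from the data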
Rce1 inhib – inhibitors of yeast Ras-converting enzyme; Q03530; yeast membranes, quenched prenylated peptide cleavage fluorescence; calls only; 0.27% of 290,000 active;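 active = fall in fluorescence gain of 50% or more versus controls, with final raw signal at or below 3038400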;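 also: plate controls were neutral control wells for no effect and wells lacking membranes for full effect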
ABHD5 PLIN5 conf – confirmation of human ABHD5-PLIN5 interaction inhibitors | inhibition, % at 4 µM | 67% of 2,200 active | biochemical ABHD5-PLIN5 interaction, luminescence | shares compounds with ABHD5 PLIN5 PPI; in the data active = inhibition above about 23%;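 also: 0% = DMSO vehicle wells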
HNF4 split-luc – active in HNF4 split-luciferase counter-screen for ABHD5-PLIN5 inhibitors; shares compounds with ABHD5 PLIN5 PPI; HNF4 dimerization, luminescence, biochemical; inhibition, % at 4 µM; 77% of 2,200 active; AID 651674;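 active = mean inhibition across replicate wells exceeding the computed hit threshold, cut at about 13% in these data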;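 also: light from luciferase halves that rejoin when HNF4 fusion proteins dimerize; 0% = DMSO only wells and the 100% control is not given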
Target sequence (P41235 whole entry, looked up, the tested form may be a part): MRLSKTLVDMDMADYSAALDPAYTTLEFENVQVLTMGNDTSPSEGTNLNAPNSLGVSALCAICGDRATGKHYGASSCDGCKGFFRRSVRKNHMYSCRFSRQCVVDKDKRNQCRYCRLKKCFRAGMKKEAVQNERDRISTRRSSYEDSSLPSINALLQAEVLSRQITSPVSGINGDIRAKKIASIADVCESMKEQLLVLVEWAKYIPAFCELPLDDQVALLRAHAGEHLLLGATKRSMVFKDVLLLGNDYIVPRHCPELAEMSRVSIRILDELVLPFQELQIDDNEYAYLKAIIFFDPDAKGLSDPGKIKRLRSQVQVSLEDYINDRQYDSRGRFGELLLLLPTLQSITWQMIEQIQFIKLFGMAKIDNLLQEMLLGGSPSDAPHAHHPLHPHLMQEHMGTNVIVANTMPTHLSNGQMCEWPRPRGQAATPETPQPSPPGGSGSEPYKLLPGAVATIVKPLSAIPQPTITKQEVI
The depositor's hits bear a star.

O=C(CCl)N(CCCNC(=O)C(F)(F)F)c1ccc([N+](=O)[O-])cc1 was read as ABHD5 PLIN5 PPI 7.4, M18AAP inhibitor -1.7, Platelet DG rel 11.5 and Exocytosis inh -1.2.
Screening C#CCOCCOCCOCCNc1nc(N2CCOCC2)nc(N2CCN(C(=O)CCCCCCCCCCNC(=O)[C@@H]([C@H](C)O)n3cc(C)nn3)CC2)n1 returned ABHD5 PLIN5 PPI -5.4 and Exocytosis inh 1.4.
`O=C(O)CCc1ccc(-c2ccc(Cl)cc2)o1` gave ABHD5 PLIN5 PPI 43.0*, M18AAP inhibitor -16.9, Platelet DG rel -3.2, Exocytosis inh 15.4, Rce1 inhib inactive, ABHD5 PLIN5 conf -1.8 and HNF4 split-luc 9.8.
`O=C(C=C=Nc1ccccc1)C(=O)N=C=Cc1ccccc1` gave ABHD5 PLIN5 PPI 72.6*, M18AAP inhibitor 2.7, Platelet DG rel 52.9*, Exocytosis inh 38.2, Rce1 inhib inactive, ABHD5 PLIN5 conf 96.2* and HNF4 split-luc 98.8*.
CCOC(=O)C1C(c2ccc(O)c(OCC)c2)NC(=S)NC1(O)C(F)(F)F (stereo not given) was read as ABHD5 PLIN5 PPI 0.8, M18AAP inhibitor -2.1, Platelet DG rel -4.9, Exocytosis inh -0.7 and Rce1 inhib inactive.
`COc1cc(/C=C/C(=O)c2ccccc2O)cc(OC)c1OC` gave ABHD5 PLIN5 PPI 52.0*, M18AAP inhibitor 4.9, Platelet DG rel -2.4, Exocytosis inh 0.6, Rce1 inhib inactive, ABHD5 PLIN5 conf 89.6* and HNF4 split-luc 84.1*.
Screening O=C(C[n+]1cccc(CNC(=O)c2ccc(OC(F)F)cc2)c1)Nc1cccc(C(F)(F)F)c1 returned ABHD5 PLIN5 PPI 31.8*, M18AAP inhibitor 4.7, Platelet DG rel -11.0, Exocytosis inh 0.8, Rce1 inhib inactive, ABHD5 PLIN5 conf 23.8* and HNF4 split-luc 3.4.
CCOC(=O)Nc1ccc(C(=O)/C=C/c2ccccc2)cc1 was read as ABHD5 PLIN5 PPI 41.9*, M18AAP inhibitor 2.5, Platelet DG rel -3.6, Exocytosis inh 23.7, Rce1 inhib inactive, ABHD5 PLIN5 conf 60.2* and HNF4 split-luc 44.4*.
For COC(=O)c1ccc(Cn2cc(/C=C\[N+](=O)[O-])c3ccccc32)o1 the results were ABHD5 PLIN5 PPI 42.6*, M18AAP inhibitor -5.5, Platelet DG rel 0.0, Exocytosis inh 16.9, Rce1 inhib inactive, ABHD5 PLIN5 conf 88.0* and HNF4 split-luc 46.2*.
For Cc1ccc(NC(=O)c2c(C)nn(-c3ccccc3)c2Cl)c(C)c1 the results were ABHD5 PLIN5 PPI -2.9, M18AAP inhibitor 4.6, Platelet DG rel 4.6, Exocytosis inh -2.6 and Rce1 inhib inactive.
`O=C(CSc1nnc(-c2ccncc2)n1Cc1ccco1)c1ccc(Cl)cc1` gave ABHD5 PLIN5 PPI 32.5*, M18AAP inhibitor 9.1, Platelet DG rel 12.6, Exocytosis inh 28.4, Rce1 inhib inactive, ABHD5 PLIN5 conf 17.7 and HNF4 split-luc 29.4*.
For CN1c2ccccc2C(C)(C)C12C=Nc1c(cc(N3CCOCC3)c3ccccc13)O2 (stereo not given) the results were ABHD5 PLIN5 PPI -43.7, M18AAP inhibitor 19.9, Platelet DG rel 0.8, Exocytosis inh 2.6 and Rce1 inhib inactive.
Screening C[C@H](CO)N1C[C@H](C)[C@@H](CN(C)C(=O)Nc2ccc(C(F)(F)F)cc2)Oc2c(NC(=O)Nc3ccccc3)cccc2C1=O returned ABHD5 PLIN5 PPI 3.0 and Exocytosis inh -2.7.
Screening O=[N+]([O-])c1ccc(N=NN(CCO)CCO)cc1 returned ABHD5 PLIN5 PPI -5.3, M18AAP inhibitor -7.6, Platelet DG rel 5.2 and Exocytosis inh -2.4.
Screening Cc1ccc2nc(-c3ccc(NC(=O)CCN4C(=O)c5ccccc5C4=O)cc3)sc2c1 returned ABHD5 PLIN5 PPI 8.8, M18AAP inhibitor -2.3, Platelet DG rel -44.1, Exocytosis inh -2.9 and Rce1 inhib inactive.
O=C(Cn1cnc2c(oc3ccccc32)c1=O)NCC1CCCO1 (stereo not given) was read as ABHD5 PLIN5 PPI -1.4, M18AAP inhibitor -13.4, Platelet DG rel 0.5, Exocytosis inh 2.0 and Rce1 inhib inactive.
For COc1ccc(OC(=O)N2C/C(=C/c3ccccc3)C(=O)/C(=C\c3ccccc3)C2)cc1 the results were ABHD5 PLIN5 PPI 74.7*, Exocytosis inh 61.6*, ABHD5 PLIN5 conf 104.2* and HNF4 split-luc 107.4*.
